# Screening results deposited in PubChem by ICCB-Longwood Screening Facility, Harvard Medical School.
# VACV E9 pol inh – inhibitors of vaccinia virus processive DNA synthesis (E9 polymerase); in vitro processive DNA synthesis, absorbance read-out; stronger effect = lower value; normalized absorbance, % (no concentration beside the values); 0.94% of 46,000 active; in the data active means normalized absorbance mostly below about 85%, no sharp cut-off; inactive means mostly above about 86%
# An asterisk follows results filed as active. The sample as a whole holds a higher share of hits than the screen did.
SMILES,VACV E9 pol inh
C=CCN1C(=O)/C(=C/c2c(N3CCCCC3)nc3ccccn3c2=O)SC1=S,100
Cc1ccc(OCC(O)Cn2ccnc2C)cc1 (configuration not stated),96
C=C(C)CSc1nnc(SCc2cccc3ccccc23)s1,92
CC1=C(C(=O)O)N2C(=O)[C@@H](NC(=O)[C@H](N)c3ccc(O)cc3)[C@H]2SC1,100
NC(=O)COC(=O)C12CC3CC(CC(Br)(C3)C1)C2,97
O=C1C(Br)=CC(=CN(O)c2ccccc2)C=C1Br,88
CC(C)C1Cc2c(sc3nc(SCc4ccc(Cl)c(Cl)c4)nc(N)c23)CO1 (configuration not stated),100
CCOC(=O)c1cc(-c2ccccc2)n(-c2ccc(C(=O)O)cc2)c1C,61*
CC1=NN(c2ccccc2)C(=O)/C1=C/c1cn(CC(O)CN2CCCCC2)c2ccccc12 (configuration not stated),32*
Cn1nc(C(F)(F)F)c(C#N)c1Oc1ccccc1,86
CCN1CCN(c2ccc(NC(=O)c3cccc(Br)c3)cc2)CC1,97
NC(=O)CCN1CCn2c1nc1ccccc12,100
O=C(O)c1ccc(N2N=C(C(F)(F)F)/C(=C/c3ccc(OC(=O)c4cccs4)cc3)C2=O)cc1,23*
O=C(Nc1cccc(C(F)(F)F)c1)c1ccccn1,98
O=C1NC(=S)N(c2ccccc2)C(=O)/C1=C/C=C/c1ccco1,53*
S=c1cc(-c2ccccc2)ss1,84
OC(CNCc1ccccc1)Cn1c2ccc(Cl)cc2c2cc(Cl)ccc21 (configuration not stated),100
O=C(NCCc1c[nH]c2ccccc12)c1ccc(S(=O)(=O)N2CCCCC2)cc1,101
CC1=C(C#N)/C(=C/Nc2ccc(F)cc2)CC(=O)N1,116
CC1(C)C(C=C(Cl)Cl)C1C(=O)N1CCOCC1 (configuration not stated),89
O=C1CNC(=O)N1/N=C/c1cccc2ccccc12,100
COc1ccnc(N)c1C#N,95
N=C(N)c1cccc(NC(=O)Nc2cccc(C(=N)N)c2)c1,77*
CCOC(=O)c1ccc(CN)cc1,98
O=C(CCC(=O)N1CCCC1)Nc1nc(-c2cc3cc(Br)ccc3oc2=O)cs1,99
SMILES,VACV E9 pol inh
O=C(CC(=O)c1ccccc1)Nc1cc(C(F)(F)F)ccc1Cl,100
CCc1ccc(NC(=O)c2cccc3c2C(=O)N(CCOC)C3)cc1,99
NCc1ccc2[nH]c3c(c2c1)CCCC3,90
NNc1nc2cc3c(cc2s1)OCO3,50*
Cn1c(C(=O)NC2CC2)cc2c(=O)n(C)c3ccccc3c21,77
CCc1ccc(Nc2c3c(nc4ccccc24)CCC3)cc1,86
COC(CNC(=O)c1cc2c(C)nc3ccccc3c2o1)OC,91
Cc1cc2c(C(C)C)c(O)c(O)c(C=O)c2c(O)c1-c1c(C)cc2c(C(C)C)c(O)c(O)c(C=O)c2c1O,18*
CC(=O)Nc1cccnc1,93
COC(=O)c1sccc1S(=O)(=O)N1CCN(c2ncnc3c(C)csc23)CC1,118
CC(Nc1ccccc1)C(=O)Nc1cc(C(F)(F)F)ccc1Cl (configuration not stated),100
CC(=O)Nc1ccc(OC(=O)Cc2ccccc2)cc1,96
Cc1ccc(C2=C/C(=C/c3ccc(-c4cccc(C(=O)O)c4)o3)C(=O)O2)cc1,100
CCN1C(=O)C(=Cc2ccc(N3CCOCC3)cc2OC)C(=O)N(CC)C1=S,102
COc1ccc2[nH]c3nc(=S)[nH]nc3c2c1,101
Cc1cc2cc(CNC(=O)Cc3cccs3)ccc2[nH]1,93
O=C1NC(=O)C(=Cc2cccc3ccccc23)C(=O)N1,88
Cc1[nH]c2ccccc2c1N=CN(C)C,100
CC(=O)Oc1ccc(-c2ccc(C(=O)O)cc2)cc1Cl,103
Clc1ccc2oc(-c3ccccc3)cc(=NCc3ccco3)c2c1,90
O=C1c2ccccc2C(=O)N1c1nccs1,100
N#CCCN(C(=O)C1CCCCC1)c1ccccc1F,102
Oc1c(Cl)cc(Cl)cc1C(O)(C(F)(F)F)C(F)(F)F,84*
CC(C)C(C(=O)O)N1C(=O)/C(=C/c2ccccc2)SC1=S (configuration not stated),83*
CN(C)C=Nc1ncc2c([nH]c3ccccc32)c1C#N,89*
SMILES,VACV E9 pol inh
CN(C)CC(O)Cn1c2ccc(Br)cc2c2cc(Br)ccc21 (configuration not stated),27*
CCOc1ccc(Oc2ccc(N)cc2)cc1,99
O=C(O)Cn1cc(C(=O)C2CC2)c2ccccc21,89
O=C(OCc1ccccc1F)c1ccc(O)cc1,98
COc1ccc(/C=C/C(=O)Nc2cc(C)[nH]n2)cc1OC,87
FC(F)(F)c1cc(/C=C\c2noc(-c3ccc(CN4CCCC4)cc3)n2)cc(C(F)(F)F)c1,93
CC(=O)Nc1ccc(N/C=C(/C#N)c2nc(-c3ccc(Cl)cc3)cs2)cc1,97
Cc1ccc(CCCC(=O)O)cc1,100
Cc1cc2ccccc2c(N=Cc2cc(Br)cc(Br)c2O)c1C#N,81
CCN(CC)C(=O)c1nn(-c2ccc(OC)cc2)c(=O)c2c1c1ccccc1n2C,99
NC(=O)C1CCN(C(=O)CSCc2cnn(-c3ccccc3)c2-n2cccc2)CC1,113
CCc1cc2c(=O)c(-c3ccc4c(c3)OCO4)coc2cc1O,82*
COc1ccc2nc(/N=C(\N)NC(=O)N3c4ccccc4Sc4ccccc43)nc(C)c2c1,100
O=C(CSc1nnc2n1CCCCC2)Nc1ccccc1C(F)(F)F,100
CC1(C)CC(NC(=O)COc2ccc(C#N)cc2)CC(C)(C)N1,101
O=C1Nc2ccccc2/C1=C/C=C/c1ccco1,66*
O=C(Nc1ccc(Cl)cc1)C1=Cc2ccccc2OC1,65*
CC1CN(S(=O)(=O)c2ccc(C3CCCCC3)cc2)CC(C)O1 (configuration not stated),101
CC(O)c1cc(NC(=O)c2ccccc2)c(=O)oc1/C=C/N(C)C (configuration not stated),101
Clc1cccnc1N1CCOCC1,117
O=c1c(Cl)c(Cl)cnn1C12CC3CC(CC(C3)C1)C2,86
Cc1cc(N(C)Cc2ccccc2)ncn1,103
O=C(C1=COCCO1)N1CCN(c2nc3ccccc3s2)CC1,98
c1ccc2c(NCNc3noc4ccccc34)noc2c1,89
COc1ccc(-c2nnc(C3CCN(C(=O)c4c(F)cccc4F)CC3)o2)cc1,98
CCOc1ccc(-c2c(C#N)c(N)nc(SCC#N)c2C#N)cc1,101
CCOC(=O)c1oc2ccccc2c1CO,77*
CCn1c2ccccc2c2nc3ccccc3nc21,90*
NC1=NC(=O)C(CC(=O)Nc2ccc(Cl)c(C(F)(F)F)c2)S1 (configuration not stated),103
CC(C)c1ccc2c(c1)CCC1C(C)(CNC(=O)/C=C/C(=O)O)CCCC21C (configuration not stated),81*
